High-throughput results as filed in PubChem BioAssay.
AF4-AF9 inh: MLL-AF4/AF9 protein interaction inhibition; inhibition, % at 10 µM; actives 0.47% (n = 350,000); AlphaScreen, biotin-AF4 peptide binding to FLAG-AF9; P42568; AID 651704;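 active = every replicate reaching a set inhibition limit, whatever the replicate mean, cut at about 25% in these data; inconclusive = mean inhibition reaches that limit but some replicates miss it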
RAD52 anneal inh: RAD52 (human) annealing inhibition; recombinant RAD52 DNA annealing, FRET fluorescence; inhibition, % at 18.7 µM; actives 0.46% (n = 360,000); AID 651710;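 active = every replicate showing at least 50% inhibition; inconclusive = mean inhibition at least 50% but not in every replicate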
Target sequence (P43351 whole entry, looked up): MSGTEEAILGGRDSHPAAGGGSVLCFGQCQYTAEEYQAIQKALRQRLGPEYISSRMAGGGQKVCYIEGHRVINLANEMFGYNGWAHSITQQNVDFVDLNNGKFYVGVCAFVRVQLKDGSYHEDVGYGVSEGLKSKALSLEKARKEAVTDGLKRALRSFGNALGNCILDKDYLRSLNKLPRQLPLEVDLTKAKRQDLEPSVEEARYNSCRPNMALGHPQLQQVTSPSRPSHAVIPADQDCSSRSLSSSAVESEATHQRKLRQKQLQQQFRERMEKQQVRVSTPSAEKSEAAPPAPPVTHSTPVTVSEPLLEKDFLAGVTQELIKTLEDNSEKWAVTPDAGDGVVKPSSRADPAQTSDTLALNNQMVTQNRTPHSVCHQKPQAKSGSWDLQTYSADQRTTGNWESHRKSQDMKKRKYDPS
FGF22 binding: binders of recombinant human FGF22 by thermal shift. Q9HCT0. SYPRO orange fluorescence; percent of sucrose octasulfate shift, DMSO zero. activity (Tm shift, normalised), % at 9.99 µM. actives 1.5% (n = 340,000);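 active = mean Tm shift, scaled 0 neutral to 100 positive control, at about 1.3% or above, every replicate too, limit read from the data; inconclusive = no clear call, values can overlap the other calls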
Target sequence (Q9HCT0 whole entry, looked up): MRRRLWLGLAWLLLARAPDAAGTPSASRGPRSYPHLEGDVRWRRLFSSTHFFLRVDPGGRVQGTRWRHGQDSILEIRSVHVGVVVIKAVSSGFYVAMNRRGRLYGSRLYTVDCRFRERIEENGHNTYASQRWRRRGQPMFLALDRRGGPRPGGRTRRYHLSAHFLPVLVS
ERAP1 HTS inh: ERAP1 (human) enzyme inhibition; inhibition, % at 10.7 µM; Q9NZ08; AID 652197; recombinant ERAP1, Leu-AMC fluorescence, 60 min; actives 0.15% (n = 340,000);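 active = mean replicate inhibition of at least 30%, or all replicates individually reaching that 30% level; inactive = mean below 30% and not every replicate reaching it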
DENV2 CPE: inhibitors of DENV2 cytopathic effect; CPE inhibition, % at 9.99 µM; actives 1.7% (n = 350,000); DENV2-infected cells, cytopathic effect rescue, plate reader; in the data active = CPE inhibition above about 20%, passing the limit was not always enough; inconclusive = no clear call, values can overlap the other calls; tested in BHK-21 cells
Large screens that a line does not name were inactive; ! = not active in a repeat. A selection: hits, their analogues and other compounds. The true share with any hit is near 4%.

Cc1cccc(OC(C)C(=O)Nc2nc(-c3ccncc3)cs2)c1 (centres undefined)	DENV2 CPE 106
O=C(Nc1ccc2c(c1)OCO2)N1[C@@H]2CNC[C@H]1C2c1ccc(/C=C/c2ccccc2)cc1 (some centres undefined)	RAD52 anneal inh 60, DENV2 CPE 79 (no result: FGF22 binding)
O=C1[C@H]2[C@@H](c3ccc(F)cc3)N3C(=O)N(c4cccc(F)c4)C(=O)[C@@]3(Cc3ccc(Cl)cc3)[C@H]2C(=O)N1C1CCCCC1	DENV2 CPE 24 (no result: ERAP1 HTS inh)
CC(C)NC(=O)Nc1ccc2c(c1)C(=O)N([C@H](C)CO)C[C@H](C)[C@H](CN(C)S(=O)(=O)c1ccccc1)O2	none
COc1ccc(COCCN2CCN(S(=O)(=O)c3ccc(C)cc3)CCC2=O)cc1	DENV2 CPE 79 (no result: ERAP1 HTS inh)
O=C(C[C@H]1C(=O)N(Cc2cccnc2)C[C@@H]1Cc1ccccc1)Nc1ccc(Br)cc1	none (no result: ERAP1 HTS inh)
Cn1c(CCC(=O)Nc2cc(S(C)(=O)=O)ccc2Cl)nc2cc(S(=O)(=O)N3CCOCC3)ccc21	ERAP1 HTS inh 62.6
CCN1CCN(c2ncnc3c2cnn3-c2ccc(Cl)cc2)CC1	DENV2 CPE 50.5
Cn1ncc(Br)c1C(=O)NC1CCCCCCC1	none
C[C@@H]1CCCCO[C@H](CN(C)C(=O)NC2CCCCC2)[C@@H](C)CN([C@H](C)CO)C(=O)c2cc(NC(=O)Nc3ccccc3)ccc2O1	none
O=C(C[C@H]1CC[C@H](NC(=O)c2ccccc2)[C@H](CO)O1)NCc1ccncn1	none
Cc1nc(SCc2ccc(O)c([N+](=O)[O-])c2)n[nH]1	none
CC(C)C#Cc1ccc2c(c1)O[C@@H](CN(C)C(=O)c1cccnc1)[C@@H](C)CN([C@@H](C)CO)S2(=O)=O	none
COc1ccc2c3c([nH]c2c1)[C@@H](CO)N(C)CC31CN(C(=O)NC(C)C)C1	none
O=C(/C=C/c1ccco1)N1CCCC(c2ccccc2)C1 (centres undefined)	FGF22 binding 44 (no result: DENV2 CPE)
C[C@@H]1C=C(C(=O)N2CCN(Cc3ccc4c(c3)OCO4)CC2)O[C@H](OCCCCO)C1	DENV2 CPE 21
C[C@H](CO)N1C[C@H](C)[C@@H](CN(C)C(=O)Nc2ccc3c(c2)OCO3)Oc2ncc(-c3cccnc3)cc2C1=O	none
CNC[C@@H]1Oc2ncc(-c3cccc(F)c3)cc2C(=O)N([C@@H](C)CO)C[C@@H]1C	DENV2 CPE 24.6
CCC1CN(S(=O)(=O)c2ccc3c(c2)NC(=O)CC(=O)N3)c2cc(Cl)ccc2O1 (centres undefined)	DENV2 CPE 23
Cc1noc(C)c1NC(=O)Nc1ccc2c(c1)C(=O)N([C@@H](C)CO)C[C@@H](C)[C@H](CN(C)Cc1ccccc1)O2	none
O=C1N/C(=N/O)S/C1=C/c1cccc([N+](=O)[O-])c1	FGF22 binding 44.5 (no result: DENV2 CPE)
CCCNC(=O)C[C@H]1CC[C@H]2[C@@H](COC[C@@H](O)CN2C(=O)Nc2ccccc2OC)O1	DENV2 CPE 43.9
N#Cc1ccc(-c2ccc(C3[C@H]4CNC[C@@H]3N4C(=O)NC3CCCC3)cc2)cc1 (some centres undefined)	none (no result: FGF22 binding)
O=C(N1CCCCC1)C1(S(=O)(=O)c2ccccc2)CC=CC1	AF4-AF9 inh 44.0
Cc1ccc(C(=O)NCC(=O)NCC(c2cccs2)N2CCOCC2)cc1C (centres undefined)	DENV2 CPE 93.4
CCC(=O)Nc1nnc(SCC(=O)Nc2ccc3c(c2)OCCO3)s1	none
COc1ccc(CCNC(=O)C(=O)c2c(C)[nH]c3ccccc23)cc1	none
COc1cccc(-c2ccc3c(c2)[C@H]2[C@H](CCN2C(=O)Nc2ccccc2OC)[C@H](CO)N3C)c1	RAD52 anneal inh 51.4
C[C@@H]1CN([C@@H](C)CO)C(=O)Cc2cc(NC(=O)NC3CCCCC3)ccc2O[C@@H]1CN(C)S(=O)(=O)c1cn(C)cn1	none
c1ccc(CNCCC(Cc2ccccc2)c2ccco2)cc1 (centres undefined)	none
CC=Cc1ccc2n(c1=O)C[C@H]1[C@H](CO)[C@@H](C(=O)NCc3ccccc3)N(C)[C@@H]21 (mixture of isomers)	FGF22 binding 17
COCc1cn(CC[C@@H]2CC[C@@H](NC(=O)Nc3ccc(OC)cc3)[C@@H](CO)O2)nn1	none
CN1C(=O)c2cc(NC(=O)C3CCC3)ccc2OC[C@H]2O[C@@H](CC(=O)NCCc3ccncc3)CC[C@H]21	DENV2 CPE 21 (no result: FGF22 binding)
CC(C)[C@H](NC(=O)c1ccco1)C(=O)N(C)Cc1ccc(C(F)(F)F)cc1	none
O=C(NCCOC(=O)Nc1cccc2ccccc12)OCc1ccccc1	none
N#C/C(=C/c1ccccc1[N+](=O)[O-])c1nc(C2CC2)cs1	AF4-AF9 inh 26
CNS(=O)(=O)c1cccc(C(=O)OCC(=O)Nc2ccc(N3CCCCC3)cc2)c1	FGF22 binding 43
O=C(Nc1ccc2c(c1)[C@@H]1C[C@H](CC(=O)N3CCCCC3)O[C@H](CO)[C@@H]1O2)C1CCC1	none
c1ccc(-c2cc3c(N4CCN(c5ncccn5)CC4)ncnc3s2)cc1	FGF22 binding 44
C[C@H]1CN([C@@H](C)CO)C(=O)c2cccc(NC(=O)Nc3ccc4c(c3)OCO4)c2O[C@@H]1CN(C)C	none
CCN(CC)c1ccc(/C=N/N2CCN(Cc3ccccc3)CC2)cc1	AF4-AF9 inh 37
COc1ccc(C(CCN2CCCC2)c2c(OC)cc(OC)c3c(-c4ccccc4)cc(=O)oc23)cc1 (centres undefined)	none (no result: ERAP1 HTS inh)
CC(=O)c1ccc(NC(=S)Nc2ccc(Br)c(Cl)c2)cc1	FGF22 binding 1.4, DENV2 CPE inconclusive
O=[N+]([O-])c1cccnc1NCc1cccs1	FGF22 binding 43
COc1ccc(CN(C)C[C@H]2OCCCC[C@H](C)Oc3ccc(NC(=O)Nc4ccccc4)cc3C(=O)N([C@@H](C)CO)C[C@@H]2C)cc1	none (no result: AF4-AF9 inh, RAD52 anneal inh, ERAP1 HTS inh)
CCOC(=O)CSc1nc2ccccc2c(=O)n1CC(C)C	FGF22 binding 43
O=C(Nc1cc(C(F)(F)F)ccc1N1CCCCC1)C1=COCCO1	FGF22 binding 1.9
Cn1nc(C(=O)Nc2ccc(-n3cnnn3)cc2)c2ccccc2c1=O	none (no result: FGF22 binding)
COc1ccccc1C/C(N)=N/OC(=O)/C=C/c1ccccc1	FGF22 binding 43.3
CCCC#Cc1ccc2c(c1)O[C@@H](CN(C)S(=O)(=O)c1cccc(F)c1)[C@H](C)CN([C@@H](C)CO)S2(=O)=O	DENV2 CPE 30
CN(C)CC(=O)N[C@H]1C=C[C@@H](CC(=O)NCCN2CCCCC2)O[C@@H]1CO	DENV2 CPE 59
CCOC(=O)C1CCCN(C2=NC(=O)/C(=C/c3ccc(N(C)C)cc3)S2)C1 (centres undefined)	FGF22 binding 1.9
CCCC(=O)N(Cc1cc(=O)[nH]c2ccccc12)c1cccc(C)c1	DENV2 CPE 29
COc1ccc(NC(=O)Nc2ccc3c(c2)C(=O)N([C@@H](C)CO)C[C@H](C)[C@H](CN(C)Cc2ccc(C(=O)O)cc2)OCCCC[C@@H](C)O3)cc1	DENV2 CPE 59.4
